Among the data in PubChem BioAssay (NCI) are growth values, retold here.

Test in all cases: NCI-60 one-dose screen, 48 h (100 = growth as untreated, 0 = no growth, -100 = all killed)
What all share (conditions): 10 µM unless noted

In assay [1] the test system is MOLT-4 leukemia.
In assay [2] the test system is RPMI-8226 leukemia.
The test system of assay [3] is OVCAR-4 ovarian.
Assay [4] has as its system SK-OV-3 ovarian.
For assay [5], the system named is OVCAR-3 ovarian.
For assay [6], the system named is HS 578T breast.
The test system of assay [7] is NCI/ADR-RES ovarian.
For assay [8], the system named is T-47D breast.
Assay [9] deals with BT-549 breast.
Assay [10] deals with MDA-MB-435 melanoma.
In assay [11] the test system is SW-620 colon.
For assay [12], the system named is MCF7 breast.
The test system of assay [13] is HCT-116 colon.
The test system of assay [14] is HCC-2998 colon.
Assay [15] deals with KM12 colon.
The subject of assay [16] is OVCAR-8 ovarian.
Assay [17] concerns OVCAR-5 ovarian.
In assay [18] the test system is IGROV1 ovarian.
Assay [19] deals with SR leukemia.

Where “and” joins values, the source holds several entries; their conditions need not be identical. Equal entries are not always repeated. About 83,000 compounds went through this panel and 20% of them were active in at least one assay; those are over-represented in the sample as a whole.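 Values shown are percent growth following 48 h exposure of cells in 96-well plates to a single concentration of compound; below 10 was considered active.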 A number with no mark means an inactive call. Calls of active or inactive are those of the source.

Consider `COc1ccc(N)cc1N`, for which the growth in [1] is 163%; in [2], 90.1%; in assay [3], 97.6%; in assay [4], 100%; in assay [5], 120%; in assay [6], 108%. Further, the growth is 106% in [7]; 96.1% in assay [8]; 112% in assay [9]; 122% in assay [10]; 107% in [11]; 94.8% in assay [12]. Moreover, the results for the growth in assay [13], in assay [14] and in assay [15] were 108%, 119% and 99.7%, respectively.
As for `Nc1c(Cl)c(Cl)nc(C(=O)O)c1Cl`, the growth in [1] is 70.2%; in assay [2], 123%; in [16], 94.2%; in assay [17], 111%; in assay [3] it was 95.4%; in assay [4], 99.9%. Besides, the growth is 29.9% in assay [18]; 107% in [5]; 104% in assay [6]; 101% in [7]; 101% in assay [8]; 106% in [10]. The growth in assay [11] is 99.1%; in assay [12], 95.2%; in assay [13], 97.3%; in [14] it was 95.7%; in assay [15] it was 101%.
With `CN(C)C(=S)SSC(=S)N(C)C`, the growth in assay [1] was 92.3%; in [2] it was 85.6% and 70%; in [16], 95.4% and 104%; in assay [17], 97.4% and 110%; in assay [3], 107% and 106%; in assay [4] it was 122% and 113%. In addition, the growth is 99.1% in assay [18]; 88.5% and 112% in [5]; 101% and 112% in [6]; 110% and 113% in assay [7]; 85.8% and 95.4% in assay [8]; 101% and 111% in assay [9]. The growth was 97.3% in assay [10]; 69.2% and 98% in assay [11]; 70.9% in assay [12]; 99% in assay [13]; 109% in assay [14]; 81.8% and 95.8% in assay [15].
As to `COCC1OC2OC3C(COC)OC(OC4C(COC)OC(OC5C(COC)OC(OC6C(COC)OC(OC7C(COC)OC(OC8C(COC)OC(OC1C(O)C2O)C(O)C8O)C(O)C7O)C(O)C6O)C(O)C5O)C(O)C4O)C(O)C3O` (stereo not drawn) (tested in a mixture with another compound), the growth was 99.6% in assay [1]; 91.3% in [19]; 114% in [16]; 104% in assay [17]; 111% in [3]; 117% in [4]. In addition, the growth in assay [18] is 184%; in assay [5], 119%; in assay [6], 105%; in assay [7] it was 127%; in assay [8] it was 113%; in assay [10] it was 117%. Also, the growth in [11] is 109%; in assay [13] it was 120%; in [14], 89.4%; in assay [15], 109%.
For `Nc1cccnc1`, the growth was 101% in assay [1]; 90.4% in assay [19]; 104% in assay [16]; 116% in [17]; 129% in assay [3]; 105% in assay [4]. The growth in assay [18] was 106%; in [5], 119%; in assay [7], 104%; in [8] it was 106%; in assay [9], 110%; in assay [10], 122%. In addition, the growth was 105% in assay [11], 104% in assay [13], 101% in assay [14] and 112% in [15].
Take `O=[N+]([O-])c1ccc2scc3c4ccccc4nc-3c2c1`: the growth in [19] is 15.9%; in assay [2], -29.5% (active); in [16], -62.3% (active); in [17], -77.1% (active); in [3] it was -88.5% (active); in [4], 45.8%. In addition, the growth in [18] was -59% (active); in assay [5], -99% (active); in assay [6], -2.07% (active); in assay [7] it was 10.7%; in [8], -24.3% (active); in assay [9] it was 22.7%. Further, the growth was -2.05% (active) in assay [10]; -76.4% (active) in assay [11]; -64.6% (active) in assay [12]; -98.7% (active) in assay [13]; 95.7% in assay [14]; 1.98% (active) in [15].
With `O=[N+]([O-])c1ccc(CI)cc1`, the growth in assay [1] is 14.7%; in assay [19], 34.4%; in assay [16], 84.4%; in assay [17], 96.8%; in assay [3] it was 102%; in assay [4], 116%. For the same compound, the growth in assay [18] was 115%; in assay [6], 111%; in [7], 70.9%; in assay [8], 73.3%; in assay [9] it was 98.6%; in assay [10], 90.4%. Also, the growth is 26.4% in assay [11], 1.59% (active) in [13], 108% in assay [14] and 106% in assay [15].
As to `[N-]=[N+]=CC(=O)CCC(=O)C=[N+]=[N-]`, the growth in assay [1] is 87%; in assay [2] it was 119%; in assay [16], 98.9%; in [17] it was 107%; in [3], 108%; in assay [4], 109%. Besides, the growth is 49.2% in assay [18]; 103% in assay [5]; 95.3% in assay [6]; 103% in [7]; 106% in [8]; 113% in assay [10]. The growth in assay [11] is 94.1%; in [12] it was 99.9%; in [13], 102%; in [14], 109%; in assay [15], 121%.
